Screens (PubChem BioAssay)
Most compounds without a hit are left out; they make up all but 3.6% or so of the library.
WT yeast gro inh – growth inhibition of WT yeast, mitochondrial fusion screen; inhibition, % at 10 µM; mitochondrial fusion phenotypic screen, WT strain; 2.1% of 190,000 active; in the data active means inhibition above about 58%; tested in S. cerevisiae
HCT116 bCat-KO – beta-catenin-lacking colon tumor cell growth suppression; 1.5% of 140,000 active; HCT116 beta-catenin knockout viability, CellTiter-Glo, 60 h; active compounds read low; AID 818; viability, % at 10 µM;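 active means viability at or under a set limit, the compound median less 4 SD, cut at about 6% in these data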;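 further: 0% = Hyamine 1622 control at 20 µM and 100% = untreated cell control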
PTEN del growth – growth suppressors of cells with PTEN tumor suppressor deletion | HCT116 PTEN-null viability, CellTiter-Glo, 60 h; active compounds read low | viability, % at 10 µM | 1.2% of 140,000 active | AID 827;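 active means viability at or below a set limit, 4 SD under the median of all tested compounds, cut at about 3.7% in these data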;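 further: PTEN knockout HCT116 line with beta catenin targeted HCT116 as companion control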
hDAT+cocaine – human DAT dopamine uptake with cocaine, either direction | LLC-PK1 hDAT cells, [14C]-dopamine uptake with cocaine IC80; actives deviate in either direction | B-score at 10 µM | 1.3% of 110,000 active;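 active means Z score or B-score, a plate-position-corrected score, falls beyond the plate's 99.7% confidence bounds, in either direction; inactive means both scores lie inside the 99.7% bounds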;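 further: scored against the spread of the other compound wells on the same plate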
Target sequence (Q01959 whole entry, looked up): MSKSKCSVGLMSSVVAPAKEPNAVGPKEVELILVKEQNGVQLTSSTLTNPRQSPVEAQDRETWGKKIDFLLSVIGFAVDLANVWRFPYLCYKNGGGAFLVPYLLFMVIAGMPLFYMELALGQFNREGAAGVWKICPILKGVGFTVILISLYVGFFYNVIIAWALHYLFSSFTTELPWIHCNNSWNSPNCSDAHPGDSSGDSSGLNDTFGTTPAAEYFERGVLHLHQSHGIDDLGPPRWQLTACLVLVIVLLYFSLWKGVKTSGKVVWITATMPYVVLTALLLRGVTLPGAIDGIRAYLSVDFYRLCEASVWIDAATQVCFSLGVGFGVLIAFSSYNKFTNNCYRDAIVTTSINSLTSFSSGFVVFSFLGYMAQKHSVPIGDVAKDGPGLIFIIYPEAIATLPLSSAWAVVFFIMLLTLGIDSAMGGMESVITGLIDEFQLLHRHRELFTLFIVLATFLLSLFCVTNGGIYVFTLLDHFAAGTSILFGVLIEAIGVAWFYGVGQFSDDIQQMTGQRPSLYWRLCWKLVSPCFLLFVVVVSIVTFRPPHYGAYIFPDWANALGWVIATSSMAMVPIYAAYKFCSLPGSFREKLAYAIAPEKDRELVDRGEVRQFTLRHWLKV
The depositor's hits bear a star; nt = no result shown.

SMILES | WT yeast gro inh | HCT116 bCat-KO | PTEN del growth | hDAT+cocaine
O=C(c1nnsc1S(=O)(=O)c1ccc(Cl)cc1)N1CCOCC1 | 8 | nt | nt | nt
NC(=O)C1CC(O)CN1c1nc(CN2CCOCC2)nc2scc(-c3ccccc3)c12 (centres undefined) | -16 | 90 | 95 | -0.67
COc1ccc(-c2noc(CCC(=O)NCc3cccnc3)n2)cc1OC | 10 | 105 | 95 | 0.61
CCn1c(SCC(=O)N2CCCc3ccccc32)nc2ccccc2c1=O | 10 | 79 | 71 | 3.1*
N#CC(C#N)=c1ccc2c(c1)NC1(CCCCC1)N=2 | 43 | 1.4* | 1.3* | 0.56
COc1cc(/C=N/N=C2/SCC(=O)N2c2ccc(O)cc2)ccc1O | 1 | nt | nt | nt
O=C(CCc1ccccc1)NNC(=S)NC(=O)c1ccc(Cl)cc1 | 65* | 15 | 17 | -0.022
COc1ccc(C2CC(c3cccs3)=NN2S(=O)(=O)c2ccc(C)cc2)cc1 (centres undefined) | nt | nt | nt | 1.4
Cc1ccsc1/C=C/c1ccc2ccccc2n1 | 31 | 52 | 49 | nt
CC1(C)CC(c2nc(-c3ccc(Br)cc3)cs2)CCS1 (centres undefined) | 49 | 83 | 84 | nt
CCCC(C)NC(=S)Nc1cc(C)cc(C)c1 (centres undefined) | 73* | nt | nt | nt
CCc1cc2c(=O)c(-c3ccc4c(c3)OCCO4)c(C)oc2cc1OS(C)(=O)=O | 8 | 36 | 20 | nt
Cc1cc(C)nc(Nc2n[nH]c(-c3ccc(C(C)(C)C)cc3)n2)n1 | 4 | nt | nt | nt
O=S(=O)(NCc1ccco1)c1cccc2cccnc12 | -6 | 80 | 87 | -0.093
Clc1ccc2oc3c(Cl)ncnc3c2c1 | -7 | 3.0* | 14 | nt
N#CCC(=O)N/N=C/c1cc(-c2ccccc2)n(-c2ccc(Cl)cc2)c1-c1ccccc1 | 80* | nt | nt | nt
CC(O)CNc1nc2c(c(=O)n(C)c(=O)n2C)n1Cc1cccc(Br)c1 (centres undefined) | -11 | 81 | 76 | 0.86
O=C(NCCF)[C@H]1C[C@@H]1[C@H](NP(=O)(c1ccccc1)c1ccccc1)c1ccccc1 | 19 | 106 | 99 | 0.35
CCc1ccc(C2CC(c3ccc(C)cc3)Nc3nc(N)nn32)cc1 (centres undefined) | 16 | 95 | 84 | -2.5*
COc1ccc(CCNC(=O)C2CCCN(Cc3nc(-c4ccccc4C)oc3C)C2)cc1OC (centres undefined) | 1 | 13 | 24 | nt
Cc1ccc(C(CC(=O)c2ccc(Cl)cc2)C(=O)O)cc1 (centres undefined) | -13 | nt | nt | nt
Cc1ccc(Nc2nc(-c3c(C)nc4ccccn34)cs2)cc1 | 71* | 15 | 13 | nt
CCOC(=O)N1CCN(C(=O)C2CCN(S(=O)(=O)CC)CC2)CC1 | -12 | 90 | 102 | 1.6
CC(=O)CSc1ncnc2sc3c(c12)CCCC3 | 22 | nt | nt | nt
Cc1ccc(O)c(C(=O)/C=C/c2ccc3c(c2)OCCCO3)c1 | 61* | 36 | 30 | nt
SMILES | WT yeast gro inh | HCT116 bCat-KO | PTEN del growth | hDAT+cocaine
Oc1[nH]c2c(Cl)cc(Cl)cc2c1N=NC(=S)NCC1CCCO1 (centres undefined) | 40 | 1.4* | 0.5* | nt
O=C(Nc1ccc(S(=O)(=O)N2CCCCC2)cc1)c1ccc(CN2CCOCC2)cc1 | -9 | 5.9* | 10 | 0.5
O=C1CSC(=S)N1N1C(=O)c2cccc([N+](=O)[O-])c2C1=O | 4 | nt | nt | nt
COc1ccc(/C=N/OCC(=O)N2CC3(C)CC2CC(C)(C)C3)cc1OC (centres undefined) | 6 | 90 | 95 | 2.8*
CC(=O)C12C3C4C(C5C1C3C5(Br)C41OCCO1)C21OCCO1 (centres undefined) | 11 | 93 | 100 | nt
COc1ccc(OCC(O)Cn2cnc(-c3ccc(Br)cc3)c2)cc1 (centres undefined) | -14 | 85 | 97 | -0.22
CC1CCN(C(C)C(=O)Nc2ccccc2-c2ccccc2)CC1 (centres undefined) | 60* | 74 | 77 | -0.7
Cc1c(C(=O)Nc2ccc(Oc3ccccc3)cc2)sc2nc3n(c(=O)c12)CCC3 | 61* | 26 | 46 | 0.41
CC1(C)CC(=O)C2=C(C1)Nc1cc3c(cc1C2c1ccc(F)cc1)OCO3 (centres undefined) | 17 | 86 | 86 | -0.2
CCCSc1cc(NCCOC(=O)CCC)c([N+](=O)[O-])c2nonc12 | 45 | 21 | 21 | nt
Cc1cccc(N=N/C(=C\O)C(=O)c2ccc(Br)cc2)c1 | 96* | nt | nt | nt
CCOC(=O)C1CCN(S(=O)(=O)c2c(C)n[nH]c2C)CC1 | 67* | 78 | 83 | -0.079
Cc1noc(C)c1C(=O)NCc1ccccc1F | 22 | nt | nt | nt
O=C1NC(c2cccs2)Nc2sc3c(c21)CCCC3 (centres undefined) | 31 | 63 | 65 | 2.8*
Cc1cccc(NC(=S)N/N=C/c2cccn2Cc2ccc(F)cc2)c1 | 42 | nt | nt | nt
C=CCn1c2ccccc2c2nnc(SCN3C(=O)c4ccccc4C3=O)nc21 | 17 | 89 | 83 | -0.015
CCCCCCc1cc2cc(S(=O)(=O)c3ccc(Cl)cc3)c(=O)oc2cc1O | 88* | 84 | 77 | 0.0047
CCCCCOc1ccc2oc(=O)c3c(c2c1)CCCN3C(=O)CN1CCCC(C(=O)OCC)C1 (centres undefined) | 80* | 72 | 67 | 1.1
Cc1cc(N2CCC(C)CC2)nc(SCC(=O)c2ccccc2)n1 | 18 | 72 | 78 | -0.99
Cc1csc(NC(=O)/C=C/c2ccc3c(c2)OCO3)n1 | 12 | 95 | 105 | nt
Cc1ccc(NC(=O)C(OC(=O)c2ccc(O)cc2)c2ccccc2)cc1Cl (centres undefined) | 89* | 65 | 49 | nt
COc1ccc(-c2cc(C)nc(SCc3cccc(C(=O)O)c3)n2)cc1 | 4 | 98 | 96 | nt
c1ccc(-c2csc3ncnc(N4CCc5ccccc5C4)c23)cc1 | 70* | 57 | 60 | nt
O=C(Nc1ccccc1)c1nnsc1S(=O)c1ccc(Cl)cc1 (centres undefined) | 6 | 7 | 2.2* | -1.3
COc1cc(COCC(O)CN2CCN(CCN3C(=O)c4cccc5cccc(c45)C3=O)CC2)cc(OC)c1OC (centres undefined) | 26 | 29 | 32 | nt
SMILES | WT yeast gro inh | HCT116 bCat-KO | PTEN del growth | hDAT+cocaine
Cc1cccc(C)c1NC(=O)CSc1cc(C(=O)c2nccn2C)c2ccccc2n1 | -7 | 83 | 83 | nt
CCCCC(=O)Nc1nc2ccc(C(=O)OC)cc2s1 | -3 | nt | nt | nt
Nc1nsc2ccccc12 | -5 | 4.7* | 4 | 0.037
CC(NC(=S)Nc1cccc(C(F)(F)F)c1)C(C)(C)C (centres undefined) | 70* | nt | nt | nt
CCOc1ccc(-n2nnnc2-c2nc3ccccc3s2)cc1 | 4 | 3.3* | 3.1* | nt
N#Cc1c(NC(=S)NC(=O)C2CCCC2)sc2c1CCCCC2 | 66* | 82 | 85 | nt
O=C(O)C1CN(c2ncccc2[N+](=O)[O-])C1 | -5 | nt | nt | nt
CCC(C)c1ccc(NC(=S)Nc2ccc(OC)cc2)cc1 (centres undefined) | 72* | 85 | 87 | nt
Cc1ccc(N=Cc2c(C)[nH]n(-c3nc4ccccc4[nH]3)c2=O)cc1 | 84* | 14 | 12 | nt
CCCOC(=O)CN1C(=O)c2ccccc2C1=O | 79* | 97 | 90 | -0.31
CC12CCC(=O)N1c1c(sc3nc(N4CCOCC4)c4c(c13)CCCC4)C(=O)N2 (centres undefined) | 2 | 63 | 61 | 3.2*
O=C(CCCC(=O)N1CCCc2ccccc21)N1CCCc2ccccc21 | -2 | 78 | 63 | 2.7*
Cc1ccc(-c2nnc(-c3ccccc3)c(-c3ccccc3)n2)cc1 | 76* | 75 | 79 | nt
c1ccc(-c2nnc(-c3ccccc3)o2)cc1 | -10 | 97 | 90 | -0.11
N/C(Cc1ccc(Cl)cc1Cl)=N\OC(=O)Cc1ccc(Cl)cc1 | 56 | 97 | 90 | nt
